# Measured values as given in PubChem BioAssay (NCATS).
# Inconclusive results are not listed. A call without a number means that no potency is given here. Values without a mark were called inactive. Calls of active or inactive are those of the source. The call rests on the fitted dose curve; in most records, active means well fitted inhibition curve with a large enough effect; inconclusive means small, poorly fitted or top-dose-only effect; inactive means flat fitted curve, though single readings scatter.
# Legend:
# PC15 = assay: qHTS profiling for inhibitors of Plasmodium falciparum proliferation (AID 504749); settings: P. falciparum in erythrocytes, SYBR Green DNA, 72 h; series mostly up to 28.7 µM
# How it was run: (§1)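 Three-day growth assay of blood-stage parasites in erythrocytes (0.3% parasitemia, 2.5% hematocrit) at 37 C, 5% CO2, quantified by SYBR Green DNA staining after overnight detergent lysis.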
# PC26 = assay: as above; settings: P. falciparum in erythrocytes, SYBR Green DNA, 72 h; series mostly up to 28.7 µM
# How it was run: as §1
# PC49 = assay: as above; settings: P. falciparum in erythrocytes, SYBR Green DNA, 72 h; series mostly up to 28.7 µM
# How it was run: as §1
# SC27B = assay: as above; settings: P. falciparum in erythrocytes, SYBR Green DNA, 72 h; series mostly up to 28.7 µM
# How it was run: as §1
# TAB109 = assay: as above; settings: P. falciparum in erythrocytes, SYBR Green DNA, 72 h; series mostly up to 28.7 µM
# How it was run: as §1
# TAB113 = assay: as above; settings: P. falciparum in erythrocytes, SYBR Green DNA, 72 h; series mostly up to 28.7 µM
# How it was run: as §1
# TAB165 = assay: as above; settings: P. falciparum in erythrocytes, SYBR Green DNA, 72 h; series mostly up to 28.7 µM
# How it was run: as §1
# W2 = assay: as above; settings: P. falciparum in erythrocytes, SYBR Green DNA, 72 h; series mostly up to 28.7 µM
# How it was run: as §1
# CRL-7250 = normal cell line; assay: Cytotoxic Profiling of Annotated Libraries Using Quantitative High-Throughput Screening (AID 1296008); settings: Five cell lines viability, CellTiter-Glo ATP luminescence, 48-72 h; max response: active compounds read low
# How it was run: (§2)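 Cytotoxicity was measured as CellTiter-Glo ATP luminescence, read after 10 min at room temperature. Compound treatment of the cells lasted 48 or 72 hr at 37 degrees Celsius in a qHTS format.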
# HEK293 = assay: as above; settings: Five cell lines viability, CellTiter-Glo ATP luminescence, 48-72 h; max response: active compounds read low
# How it was run: as §2
# Further: nearly all actives have a fitted effect of over 60% in size.
# Potency means the concentration at half of the fitted maximal effect.
compound,measurement,setting,value
CCCCCCCCCC(CC)c1ccc(S(=O)(=O)O)cc1 (stereo not given),Potency,PC15,inactive
same,Potency,PC26,inactive
same,Potency,PC49,inactive
same,Potency,SC27B,inactive
same,Potency,TAB109,inactive
same,Potency,TAB113,inactive
same,Potency,TAB165,inactive
same,Potency,W2,inactive
same,max response,CRL-7250,-1.12%
NC(=O)CN1CC(O)CC1=O (stereo not given),Potency,PC15,inactive
same,Potency,PC26,inactive
same,Potency,PC49,inactive
same,Potency,SC27B,inactive
same,Potency,TAB109,inactive
same,Potency,TAB113,inactive
same,Potency,TAB165,inactive
same,Potency,W2,inactive
O=[N+]([O-])c1c2ccccc2cc2ccccc12,max response,HEK293,-16%
C1CCC(NC2CCCCC2)CC1,Potency,PC15,inactive
same,Potency,PC26,inactive
same,Potency,PC49,inactive
same,Potency,SC27B,inactive
same,Potency,TAB109,inactive
same,Potency,TAB113,inactive
same,Potency,TAB165,inactive
same,Potency,W2,inactive
same,outcome,CRL-7250,inactive
same,max response,HEK293,2.36%
C[N+](C)(C)CC(=O)O,max response,HEK293,-2.82%
NC1=NC(=O)N2CC12 (stereo not given),Potency,PC15,inactive
same,Potency,PC49,inactive
same,Potency,SC27B,inactive
same,Potency,TAB113,inactive
same,Potency,CRL-7250,11.8 µM (active)
CC(=O)[O][Hg][c]1ccccc1,Potency,PC15,3.55 µM (active)
same,Potency,PC26,6.75 µM (active)
same,Potency,PC49,2 µM (active)
same,Potency,SC27B,4.47 µM (active)
same,Potency,TAB109,4.47 µM (active)
same,Potency,TAB113,7.08 µM (active)
same,Potency,TAB165,4.47 µM (active)
same,Potency,W2,4.78 µM (active)
same,Potency,CRL-7250,4.22 µM (active)
N=c1c2c(-c3ccccc3)c(-c3ccccc3)n(Cc3ccccc3)c2ncn1C1CCC(O)CC1 (stereo not given),Potency,HEK293,0.418 µM (active)
COC(C)(C)CCCC(C)C/C=C/C(C)=C/C(=O)OC(C)C (stereo not given),Potency,SC27B,inactive
same,Potency,TAB109,inactive
same,Potency,W2,10.7 µM (active)
same,max response,CRL-7250,1.51%
same,max response,HEK293,3.25%
Cc1ccc(Cl)c(O)c1,Potency,PC15,inactive
same,Potency,PC26,inactive
same,Potency,PC49,inactive
same,Potency,SC27B,inactive
same,Potency,TAB109,inactive
same,Potency,TAB113,inactive
same,Potency,TAB165,inactive
same,Potency,W2,inactive
same,max response,CRL-7250,3.13%
same,max response,HEK293,-16.6%
c1ccc(C2(c3ccccc3)CC2C2=NCCN2)cc1 (stereo not given),Potency,PC15,5.62 µM (active)
same,Potency,PC26,inactive
same,Potency,PC49,inactive
same,Potency,SC27B,inactive
same,Potency,TAB109,inactive
same,Potency,TAB113,inactive
same,Potency,TAB165,inactive
N#C[C@H](O[C@@H]1O[C@H](CO[C@@H]2O[C@H](CO)[C@H](O)[C@H](O)[C@H]2O)[C@H](O)[C@H](O)[C@H]1O)c1ccccc1,Potency,HEK293,23.5 µM (active)
CN(C)[C@@H]1C(=O)C(C(N)=O)=C(O)[C@@]2(O)C(=O)C3=C(O)c4c(O)cccc4[C@@](C)(O)[C@H]3[C@H](O)[C@@H]12,Potency,PC15,inactive
same,Potency,PC26,inactive
same,Potency,PC49,inactive
same,Potency,SC27B,inactive
same,Potency,TAB113,inactive
same,max response,CRL-7250,-1.31%
same,outcome,HEK293,inactive
O=[N+]([O-])c1ccc([As](=O)(O)O)cc1,Potency,PC26,13.5 µM (active)
same,Potency,SC27B,4.47 µM (active)
same,Potency,TAB109,6.31 µM (active)
same,Potency,TAB113,7.08 µM (active)
same,Potency,TAB165,5.01 µM (active)
same,Potency,W2,4.78 µM (active)
same,outcome,CRL-7250,inactive
same,outcome,HEK293,inactive
CN[C@@H]1C[C@@H](c2ccc(Cl)c(Cl)c2)c2ccccc21,Potency,TAB113,inactive
same,Potency,W2,4.78 µM (active)
CC1=C(O)C(=O)C=C2C1=CC=C1[C@@]2(C)CC[C@@]2(C)[C@@H]3C[C@](C)(C(=O)O)CC[C@]3(C)CC[C@]12C,Potency,HEK293,1.48 µM (active)
CCCCCCCCCCCCCCCC[N+](C)(C)C,Potency,PC49,inactive
same,Potency,SC27B,12.6 µM (active)
same,Potency,TAB113,8.91 µM (active)
same,Potency,W2,6.75 µM (active)
same,Potency,CRL-7250,6.68 µM (active)
COC(=O)c1cncn1C(C)c1ccccc1 (stereo not given),Potency,PC26,inactive
same,max response,CRL-7250,-11.1%
same,max response,HEK293,-16.1%
C[C@]12CCC(=O)C(O)=C1CC[C@@H]1[C@H]3CCC(=O)[C@@]3(C)CC[C@@H]12,Potency,PC15,inactive
same,Potency,PC26,inactive
same,Potency,PC49,inactive
same,Potency,W2,inactive
same,max response,CRL-7250,-0.395%
same,max response,HEK293,-10.2%
C=CCC1=C(C)C(OC(=O)C2C(C=C(C)C)C2(C)C)CC1=O (stereo not given),Potency,HEK293,19.3 µM (active)
CC[N+]1(CCOC(=O)C(O)(c2ccccc2)c2ccccc2)CCCCC1,Potency,PC15,inactive
same,Potency,PC26,inactive
same,Potency,PC49,inactive
same,Potency,SC27B,inactive
same,Potency,TAB113,inactive
same,Potency,W2,inactive
same,max response,CRL-7250,-4.52%
same,outcome,HEK293,inactive
CC(C)NC(C)Cc1ccc(I)cc1 (stereo not given),Potency,PC15,inactive
same,Potency,PC49,inactive
same,Potency,SC27B,inactive
same,Potency,TAB109,inactive
same,Potency,TAB113,inactive
same,Potency,TAB165,inactive
same,Potency,W2,10.7 µM (active)
